# Test results taken from the supplement of paper PMC3334620.
# Over roughly 33,000 sequences, “E-score (-0.5 to 0.5)” has its median near -0.035; the highest 2% begin near 0.34. The sample holds the highest values, similar sequences and a random draw of the others, so the mix is not that of the screen.
# Target: T1, Mot3 (UniProt P54785)
# T1 sequence: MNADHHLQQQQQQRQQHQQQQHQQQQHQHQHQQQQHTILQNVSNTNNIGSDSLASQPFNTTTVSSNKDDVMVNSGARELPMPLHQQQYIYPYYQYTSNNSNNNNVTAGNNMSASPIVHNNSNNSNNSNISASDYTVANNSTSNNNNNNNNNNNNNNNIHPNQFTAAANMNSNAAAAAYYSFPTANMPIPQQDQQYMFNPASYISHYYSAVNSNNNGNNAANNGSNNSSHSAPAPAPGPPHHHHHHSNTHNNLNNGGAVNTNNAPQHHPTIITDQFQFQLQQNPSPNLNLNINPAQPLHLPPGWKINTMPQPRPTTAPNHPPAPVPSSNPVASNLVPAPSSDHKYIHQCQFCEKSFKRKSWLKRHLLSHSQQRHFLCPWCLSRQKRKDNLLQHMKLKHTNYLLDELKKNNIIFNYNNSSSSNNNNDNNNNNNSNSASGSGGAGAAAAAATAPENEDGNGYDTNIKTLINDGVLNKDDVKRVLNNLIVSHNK
# Assay: PBM E-score (8-mer binding enrichment) (E-score (-0.5 to 0.5)); higher = stronger / more preferred TF binding
# Conditions: protein concentration: 200 nM; construct: GST-full length
# Procedure, shortened: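 E-scores (a modified Wilcoxon-Mann-Whitney statistic) were assigned by the Universal PBM Analysis Suite to every ungapped eight-base word pooled with its reverse complement. The input came from universal all-10-mer Agilent arrays made double-stranded by primer extension and probed with GST-tagged yeast transcription factors at about 100-200 nM. Fluorescent anti-GST detected bound protein, and masliner normalised the scans.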
row,Sequence,PBM E-score
1,ACCTGCTC,0.166
2,ACCTGGGA,-0.0112
3,CGGTACGC,-0.174
4,CGATAGCA,-0.159
5,ATTGCCTA,0.482
6,AGCGTTTC,0.127
7,CTGGCCCC,-0.215
8,ATCAGGTA,0.256
9,AAGGTACG,0.436
10,CTACCAGA,0.0177
11,CTAGACTA,-0.24
12,CGCACTGC,-0.0709
13,ATGCAAAG,0.128
14,ACACGATA,0.345
15,AAGGTACA,0.394
16,CTGCTGAC,0.0167
17,GCCGTGAA,-0.128
18,CCCTAGTC,-0.163
19,AACACGAA,0.33
20,GATAGGCC,0.0586
21,ATACCTAC,0.156
22,CTACACGC,0.356
23,CGATGTAG,0.103
24,CCCTTGCC,0.0298
25,GGAAGTAC,-0.139
26,GTACCTTA,0.355

row,Sequence,PBM E-score
1,AAAGGGGG,-0.0401
2,CGGTGTAC,0.0428
3,ACAAGGCA,0.449
4,AATGTAGG,0.191
5,CGCCTAAC,0.152
6,CGCGTAAG,0.299
7,CTCAAGCC,-0.236
8,AAGCTAGT,-0.004
9,CAGGCTCG,0.342
10,GACTCCTA,-0.00028
11,TGGTACCA,-0.0506
12,CTTAAGCA,0.104
13,CCGTTAAG,-0.0319
14,ATTACCTG,0.336
15,ATGTAATC,0.367
16,GATCGCAA,-0.129
17,GGACGCTA,-0.206
18,ACATAGGT,0.282
19,CTCGATAC,0.24
20,CACAGAAG,-0.00641
21,GTTACCTA,0.369
22,CGCACTCC,-0.223
23,GGTGTATA,0.0111
24,AGTCTATA,-0.0584
25,GGTTCCAA,-0.208
26,CTGCAGGC,0.406

row,Sequence,PBM E-score
1,CCAGGAAG,-0.078
2,CAGGAAAA,0.427
3,AAGTACCT,0.338
4,CTCGAAAA,-0.084
5,ATACCTGA,0.0776
6,GGCATGCA,0.146
7,GTAGCCTA,0.177
8,CGGCAAGA,-0.115
9,GCGTAGAA,0.232
10,AATAGGCA,0.479
11,TGTGTTAA,0.401
12,GCACTTAA,0.133
13,ATACACGC,0.37
14,ATCTACAG,0.0501
15,AACCTGTG,0.357
16,GACTTAGA,-0.164
17,AATGCCTC,-0.0227
18,CTAGCACC,-0.0791
19,GATGACGC,0.0115
20,CGCGTGAA,0.172
21,ACACGTTG,0.305
22,TATACGCA,0.272
23,CATCGAAG,-0.163
24,AATGCCTG,0.352
25,ATTTTTAA,0.156
26,GACACGCA,0.246

row,Sequence,PBM E-score
1,CGATGGGA,-0.272
2,CACATGTC,0.196
3,ACTATGTA,0.36
4,AGATTACC,0.157
5,AGAATCAC,-0.211
6,CCTCTTGC,0.0662
7,GGGAGGAA,-0.11
8,AAGGCAAA,0.479
9,ATGTTTAC,0.374
10,GCAAGGCC,-0.0626
11,CAAGGCCC,0.0163
12,GGCACGCC,0.237
13,CGTGTTGC,0.242
14,CGCGCTGC,-0.0871
15,CAGTGGCG,-0.266
16,CACGTTGC,0.158
17,GACACGGA,0.22
18,AGACATGC,0.0904
19,GGCGCATA,-0.113
20,CTACATGA,0.361
21,CGAAGGCA,0.476
22,CCATGTCG,0.247
23,GATCCATA,-0.201
24,CAGCCCGG,-0.239
25,AATAGACG,-0.138
26,GGAGGCAC,0.474

row,Sequence,PBM E-score
1,AGGCACGG,0.491
2,TACCTTCA,0.376
3,GGGGGGAA,-0.375
4,ACAGGCTA,0.183
5,TAACACAA,0.332
6,CCATCTAG,-0.0951
7,CTATTACC,0.142
8,CTACATAA,0.228
9,CATACACG,0.316
10,TGCTAAAA,0.0711
11,AACACAAA,0.22
12,ACCTTGCT,-0.0444
13,AGTTAGAG,-0.21
14,CAGGTGCA,0.0796
15,ACCGTGCC,0.336
16,GGTGTAAA,0.297
17,ATCGGGGA,0.0758
18,AAGGCGCA,0.336
19,CGAAGGTC,-0.313
20,TCTGTACA,0.235
21,GTCCAACA,0.153
22,TACTGAGA,-0.0385
23,ATCACACA,0.143
24,ATCCTAAA,-0.0533
25,AAACAGCG,0.0286
26,GACATATA,0.125

row,Sequence,PBM E-score
1,AGTCCGAT,-0.158
2,ACTGTAAA,0.191
3,GAGCGCAC,-0.307
4,ATATTACA,0.332
5,GAGCGCTC,-0.331
6,AAGCACCG,-0.206
7,AACATGAC,0.359
8,AGCAAGGA,-0.0799
9,GGCCGAGA,-0.209
10,CTTAGGTA,0.139
11,CGAAGTAA,0.174
12,AACACACT,0.22
13,GTTTCCTA,0.411
14,ATTACAAT,0.299
15,GACAGAAA,0.0469
16,CTAGGTAC,0.26
17,AGTGTAAC,0.128
18,GGGGCACC,-0.152
19,CGACTTAC,-0.127
20,ATGTAATG,0.395
21,GTCCGGAA,-0.0613
22,AAGGTATG,0.0554
23,CTGCTGCA,-0.0263
24,CACGTGTA,0.383
25,CAGCGTAC,-0.0299
26,CACCTTAA,0.0232

row,Sequence,PBM E-score
1,AAGCCTTA,-0.147
2,CTTCACGC,0.151
3,CGTACACG,0.226
4,CCACGATC,0.0336
5,AAACAAGC,0.0864
6,GTCGTGGA,-0.26
7,AGCTGATC,-0.17
8,GTACCTAC,0.405
9,CTGTTAAG,0.259
10,CTAACTCC,-0.141
11,AAGGTAAG,0.27
12,CATAGAAC,-0.0217
13,AATTGCCT,0.472
14,CCTATGTA,0.348
15,CAATGGAC,-0.189
16,ATTGGAGA,-0.179
17,GTCATTCA,-0.067
18,ACTACACA,0.331
19,ATAGGTAA,0.356
20,GGATTTAC,0.174
